The source made the active and inactive calls.

The target in experiment [1] is Albumin (Bos taurus) (UniProt P02769). Put plainly: bovine serum albumin binders on microarray, profiling panel, artefact control for SMM control protein annotation, biochemical, small-molecule microarray, Alexa647 label, 635/667 nm fluorescence (AID 1118).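 Note: score merges 667 nm emission intensity and signal-to-noise per printed compound spot.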 The following applies: BSA-A647 binding, fluorescence 635 nm, higher = more signal.
Experiment [2] in a line: small-molecule microarray binders of probe aXIP, primary screen, biochemical, NeuroSMM set, 635/667 nm fluorescence (AID 1119).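 Note: probe is the protein aXip251-270 applied at 1 µg/mL to compound-printed slides; binding of probe to printed compounds measured as 667 nm fluorescence plus signal to noise.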 Conditions: higher = more signal, called active from +8 up or from −8 down.
Experiment [3] in a line: small-molecule binders of probe aNOTCH3, primary screen, biochemical, small-molecule microarray, 635/667 nm fluorescence (AID 1120).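 Note: probe is a biotin-tagged antibody raised against NOTCH3 rather than NOTCH3 protein; score merges spot fluorescence near 667 nm with spot signal to noise.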 Conditions: higher = more signal.
Experiment [4] is described as follows: small-molecule binders of probe aNOTCH2, primary screen, biochemical, small-molecule microarray, 635/667 nm fluorescence (AID 1121).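 Note: score merges feature fluorescence read at 667 nm with its signal to noise.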 Conditions: higher = more signal.
For experiment [5], the target named is Carbonic anhydrase 2 (Homo sapiens) (UniProt P00918). Briefly: CAII small-molecule binders, profiling panel, biochemical, small-molecule microarray, Alexa647-labelled CAII (AID 1122). The following applies: CAII-A647 binding fluorescence, higher = more signal.
A short description of experiment [6]: COS7 lysate on small-molecule microarray, probe aHis, 635 nm (AID 1123).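 Note: z-score combines 667nm fluorescence intensity with signal-to-noise per printed compound spot.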 The following applies: COS7 cell lysate, fluorescence, higher = more signal.
Experiment [7] is described as follows: compound binding in COS7 lysate, probe aLAP1, primary screen, cell lysate, small-molecule microarray (AID 1124).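 Note: lysate comes from COS7 cells expressing LAP1 and is applied at 0.3 µg/mL; score merges spot fluorescence near 667 nm with signal-to-noise over triplicate slides.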 The following applies: probe aLAP1, fluorescence, higher = more signal.
The test system of experiment [8] is Sam68 (KHDRBS1). Briefly: Sam68 small-molecule binders, primary screen, biochemical, small-molecule microarray, 635 nm fluorescence (AID 1125).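 Note: score merges 667 nm channel intensity with signal to noise over triplicate slides.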 Conditions: small-molecule microarray binding, higher = more signal.
Experiment [9] has as its system Chordin-like protein 2 (CHRDL2). Put plainly: CHRDL2 small-molecule binders, primary screen, biochemical, small-molecule microarray, 635 nm fluorescence (AID 1126).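 Note: printed compound slides probed with Chrdl2 protein at 4 µg/mL for 1 h at 4 C; score merges 667 nm emission intensity with signal to noise over three replicate slides.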 Conditions: small-molecule microarray binding, fluorescence 635 nm; higher = more signal.
Experiment [10] concerns the target Concanavalin-A (Canavalia ensiformis) (UniProt P02866). Put plainly: ConA small-molecule binders, primary screen, artefact control for SMM control protein annotation, biochemical, small-molecule microarray, Alexa647 label, 635 nm (AID 1127).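 Note: z combines 667 nm emission intensity with signal-to-noise across three replicate slides.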 The following applies: ConA-A647 binding fluorescence, higher = more signal.
Experiment [11] in a line: anti-His antibody binders, primary screen, artefact control for SMM control protein annotation, biochemical, small-molecule microarray, 635 nm fluorescence (AID 1128).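 Note: score merges feature fluorescence with signal-to-noise for each printed compound spot.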 Conditions: anti-His Alexa647 antibody binding, higher = more signal.
Experiment [12] relates to Human papillomavirus type 1a E7 protein (residues 1-88). Briefly: HPV1a E7 small-molecule binders, primary screen, biochemical, small-molecule microarray, residues 1-88, 635 nm (AID 1129). Conditions: small-molecule microarray binding, fluorescence 635 nm; higher = more signal.
For experiment [13], the target named is Focal adhesion kinase 1 (Homo sapiens) (UniProt Q05397). Put plainly: small-molecule microarray binders of FAK, primary screen, biochemical, 635/667 nm fluorescence, BSA, DTT (AID 1130).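 Note: composite of spot emission at 667 nm and signal to noise over triplicate slides.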 The following applies: PTK2 binding, 635 nm fluorescence, higher = more signal.
In experiment [14] the test system is Fibrinogen (Alexa647-labelled). Put plainly: fibrinogen binders on compound microarrays, profiling panel, artefact control for SMM control-protein annotation, biochemical, small-molecule microarray, 635/667 nm fluorescence (AID 1131).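 Note: z-score merges 667 nm fluorescence with per-spot signal-to-noise over triplicate slides.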 The following applies: fibrinogen-A647 binding fluorescence, higher = more signal.
Experiment [15] deals with Follistatin (Homo sapiens) (UniProt P19883). Put plainly: follistatin binders on small-molecule microarrays, primary screen, biochemical, small-molecule microarray, 635/667 nm fluorescence (AID 1132). Conditions: FST binding, 635 nm fluorescence, higher = more signal.
In experiment [16] the target is Fibroblast growth factor 2 (Homo sapiens) (UniProt P09038). Put plainly: FGF2 binders on small-molecule microarrays, primary screen, biochemical, small-molecule microarray, 635/667 nm fluorescence (AID 1133). The following applies: small-molecule microarray binding, FGF2, fluorescence 635/667; higher = more signal.
Experiment [17] in a line: mitochondrial membrane potential change in A549 cells, profiling panel, cell-based, JC-1 fluorescence, basal, 24 h, 100 nL (AID 1138).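 Note: A549 lung adenocarcinoma cells under basal conditions with no added stimulus; test concentration not given here.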 The following applies: higher = more signal.
The test system of experiment [18] is Lefty1. Briefly: Lefty1 binders on small-molecule microarrays, primary screen, biochemical, small-molecule microarray, 635/667 nm fluorescence (AID 1139). Conditions: small-molecule microarray binding, fluorescence 635/667; higher = more signal.
Experiment [19] concerns wheat germ agglutinin (Triticum aestivum), Alexa647-labelled. Briefly: wheat germ agglutinin binders on compound microarrays, profiling panel, artefact control for SMM control-protein annotation, biochemical, small-molecule microarray, 635/667 nm fluorescence (AID 1140).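 Note: score merges 667 nm feature emission with signal to noise over triplicate slides.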 The following applies: WGA-A647 binding, 635 nm fluorescence, higher = more signal.
Experiment [20] has as its target Luciferin 4-monooxygenase (Photinus pyralis) (UniProt P08659). Briefly: firefly luciferase enzyme inhibitors, primary screen, biochemical, luminescence, purified enzyme, 2006 set (AID 1141).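 Note: cell-free assay with purified firefly luciferase at 100 ng per well in PBS; test concentration not given here.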 The following applies: SteadyGlo luminescence, 30 min, higher = more signal, called active from +8 up or from −8 down.

Albumin (Bos taurus), sequence (P02769 whole entry, looked up): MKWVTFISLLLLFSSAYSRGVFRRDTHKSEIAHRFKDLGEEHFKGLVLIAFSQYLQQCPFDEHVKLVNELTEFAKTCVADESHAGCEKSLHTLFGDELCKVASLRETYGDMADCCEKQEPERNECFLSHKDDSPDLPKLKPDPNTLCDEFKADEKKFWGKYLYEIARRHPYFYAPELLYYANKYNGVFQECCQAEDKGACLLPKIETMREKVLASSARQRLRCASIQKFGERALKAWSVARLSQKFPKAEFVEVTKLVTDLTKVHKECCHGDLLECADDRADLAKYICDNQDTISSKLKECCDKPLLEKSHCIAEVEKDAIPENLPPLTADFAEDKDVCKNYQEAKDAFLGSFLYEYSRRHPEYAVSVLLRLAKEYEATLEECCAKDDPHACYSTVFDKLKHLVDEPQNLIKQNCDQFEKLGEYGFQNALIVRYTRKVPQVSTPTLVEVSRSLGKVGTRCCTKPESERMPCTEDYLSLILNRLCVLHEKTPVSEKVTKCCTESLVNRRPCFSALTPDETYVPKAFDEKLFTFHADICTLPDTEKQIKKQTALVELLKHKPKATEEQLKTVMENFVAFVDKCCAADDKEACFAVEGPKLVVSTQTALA
Follistatin (Homo sapiens), sequence (P19883 whole entry, looked up): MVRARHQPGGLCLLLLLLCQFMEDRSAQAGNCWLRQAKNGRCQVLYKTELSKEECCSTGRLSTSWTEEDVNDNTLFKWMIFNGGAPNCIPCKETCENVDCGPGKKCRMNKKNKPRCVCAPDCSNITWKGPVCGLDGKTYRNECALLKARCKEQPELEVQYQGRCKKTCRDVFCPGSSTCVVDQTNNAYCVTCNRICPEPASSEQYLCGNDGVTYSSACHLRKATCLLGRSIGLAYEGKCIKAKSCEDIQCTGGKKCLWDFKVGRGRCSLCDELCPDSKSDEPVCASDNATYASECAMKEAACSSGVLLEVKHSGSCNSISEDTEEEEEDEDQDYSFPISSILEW
Fibroblast growth factor 2 (Homo sapiens), sequence (P09038 whole entry, looked up): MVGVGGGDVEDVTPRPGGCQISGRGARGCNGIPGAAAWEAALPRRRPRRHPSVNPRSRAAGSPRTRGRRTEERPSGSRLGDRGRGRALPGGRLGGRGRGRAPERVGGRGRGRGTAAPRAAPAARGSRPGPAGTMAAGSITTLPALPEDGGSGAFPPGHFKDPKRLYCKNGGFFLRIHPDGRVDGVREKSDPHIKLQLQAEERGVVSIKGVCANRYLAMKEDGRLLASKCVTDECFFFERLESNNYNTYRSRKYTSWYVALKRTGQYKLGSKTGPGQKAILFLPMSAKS
Concanavalin-A (Canavalia ensiformis), sequence (P02866 whole entry, looked up): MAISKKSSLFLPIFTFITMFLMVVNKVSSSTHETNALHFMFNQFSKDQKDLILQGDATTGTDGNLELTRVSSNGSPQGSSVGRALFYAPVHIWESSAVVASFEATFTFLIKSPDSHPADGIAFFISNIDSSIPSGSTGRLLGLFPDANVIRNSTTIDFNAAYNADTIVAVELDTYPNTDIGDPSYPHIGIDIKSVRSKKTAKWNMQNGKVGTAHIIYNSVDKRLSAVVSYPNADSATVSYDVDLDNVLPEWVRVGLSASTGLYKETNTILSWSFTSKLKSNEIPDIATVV
Focal adhesion kinase 1 (Homo sapiens), sequence (Q05397 whole entry, looked up): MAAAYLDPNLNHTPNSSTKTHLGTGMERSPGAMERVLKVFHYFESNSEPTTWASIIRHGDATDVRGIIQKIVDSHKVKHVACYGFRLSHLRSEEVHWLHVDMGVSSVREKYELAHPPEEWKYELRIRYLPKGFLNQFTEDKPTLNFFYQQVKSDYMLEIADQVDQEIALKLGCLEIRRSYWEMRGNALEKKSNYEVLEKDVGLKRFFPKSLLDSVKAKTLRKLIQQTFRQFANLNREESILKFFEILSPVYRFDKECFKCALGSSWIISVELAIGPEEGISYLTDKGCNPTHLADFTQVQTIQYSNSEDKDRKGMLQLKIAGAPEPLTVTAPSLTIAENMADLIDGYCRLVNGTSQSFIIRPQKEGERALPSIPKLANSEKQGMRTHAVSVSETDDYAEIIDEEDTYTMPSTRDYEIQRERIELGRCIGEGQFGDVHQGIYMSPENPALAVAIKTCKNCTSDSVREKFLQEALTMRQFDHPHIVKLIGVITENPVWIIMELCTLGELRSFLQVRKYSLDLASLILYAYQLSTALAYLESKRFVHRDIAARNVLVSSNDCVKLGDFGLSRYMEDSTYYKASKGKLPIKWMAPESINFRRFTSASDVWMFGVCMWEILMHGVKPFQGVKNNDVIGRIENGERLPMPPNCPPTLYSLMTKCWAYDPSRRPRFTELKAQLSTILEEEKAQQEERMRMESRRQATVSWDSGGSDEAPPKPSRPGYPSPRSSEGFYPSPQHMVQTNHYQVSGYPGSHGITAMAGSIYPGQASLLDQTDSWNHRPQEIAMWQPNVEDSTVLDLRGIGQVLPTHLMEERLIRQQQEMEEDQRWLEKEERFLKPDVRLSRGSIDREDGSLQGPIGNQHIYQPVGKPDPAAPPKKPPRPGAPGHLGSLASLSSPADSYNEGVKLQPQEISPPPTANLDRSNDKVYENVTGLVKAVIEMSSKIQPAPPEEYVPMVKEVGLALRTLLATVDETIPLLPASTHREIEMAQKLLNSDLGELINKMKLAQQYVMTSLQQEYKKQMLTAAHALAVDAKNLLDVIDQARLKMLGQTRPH
Luciferin 4-monooxygenase (Photinus pyralis), sequence (P08659 whole entry, looked up): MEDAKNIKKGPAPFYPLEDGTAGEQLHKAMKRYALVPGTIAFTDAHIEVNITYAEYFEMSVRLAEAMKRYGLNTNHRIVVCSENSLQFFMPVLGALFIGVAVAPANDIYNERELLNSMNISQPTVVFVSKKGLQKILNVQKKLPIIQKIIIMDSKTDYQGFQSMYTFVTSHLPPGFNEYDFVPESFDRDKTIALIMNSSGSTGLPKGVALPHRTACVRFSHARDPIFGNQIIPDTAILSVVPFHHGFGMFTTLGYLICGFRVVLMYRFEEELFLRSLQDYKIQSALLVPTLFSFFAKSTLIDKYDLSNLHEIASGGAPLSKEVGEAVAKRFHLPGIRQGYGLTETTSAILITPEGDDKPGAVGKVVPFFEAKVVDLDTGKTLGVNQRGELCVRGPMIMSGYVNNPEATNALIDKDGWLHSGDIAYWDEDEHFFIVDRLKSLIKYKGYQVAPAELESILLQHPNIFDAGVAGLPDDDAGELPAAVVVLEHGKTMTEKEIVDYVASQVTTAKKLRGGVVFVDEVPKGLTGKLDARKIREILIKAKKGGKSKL

As for `CCOC(=O)C[C@H]1[C@H](OC(=O)c2ccccc2-c2ccccc2)[C@@H](NC(=O)c2ccc3ccccc3n2)c2cc(OCCCO)ccc2N1C(=O)Cc1ccc(OC)cc1`, the composite z-score in experiment [1] was 0.505; in experiment [3], 0.033; in experiment [4] it was -0.106; in experiment [5] it was 0.105; in experiment [6], 0.428; in experiment [7], 0.134. The composite z-score in experiment [8] was 0.368; in experiment [9], 0.456; in experiment [10], 0.0562; in experiment [11], -0.186; in experiment [12], 0.511; in [13] it was 0.0434. Also, the composite z-score in [14] was 0.47; in [15] it was 0.248; in experiment [16], 0.268; in experiment [18], 0.577; in [19], 0.509. In addition, the composite Z-score in experiment [2] was -0.891 (inactive). Also, the results for the z-score in experiment [17] and in experiment [20] were 0.397 and 0.43 (inactive), respectively.

Consider `C=CC[C@H](OC(=O)Nc1ccc(SC)cc1)c1ccc(O)c2ccccc12`, for which the composite z-score in experiment [1] is 0.923; in [3], 0.152; in experiment [4], -0.107; in experiment [5], 0.634; in experiment [6], 1.72; in experiment [7], 0.368. Also, the composite z-score in experiment [8] came out at 1.29; in [9] it was 0.975; in [10] it was 1.16; in [11], 0.942; in [12] it was 1.23; in [13] it was 0.492. Also, the composite z-score in experiment [14] was 0.938; in experiment [15], 1.36; in experiment [16], 1.23; in experiment [18] it was 1.08; in experiment [19] it was 0.937. Besides, the composite Z-score in experiment [2] is -0.285 (inactive). The z-score in experiment [17] is -1.72; in experiment [20], -4.58 (inactive).

`COC(=O)[C@@]1(Cc2ccc(OC)cc2)[C@H]2c3cc(C(=O)N4CCCC4)n(CCc4c[nH]c5ccc(OC)cc45)c3C[C@H]2CN1C(=O)c1ccccc1`: the composite z-score in experiment [1] turned out to be 0.93; in experiment [3] it was 0.319; in [4] it was 0.387; in experiment [5], 0.711; in experiment [6], 2.81; in experiment [7], 0.8. In addition, the composite z-score in experiment [8] is 1.11; in experiment [9], -1.04; in experiment [10], 0.852; in experiment [11], 1.99; in experiment [12], 1.18; in experiment [13], 0.894. Moreover, the composite z-score in experiment [14] was 0.755; in experiment [15], 1.22; in experiment [16], -0.904; in experiment [18], -0.162; in experiment [19], 1.29. Besides, the composite Z-score in [2] was -0.453 (inactive). Moreover, the figures for the z-score in [17] and in experiment [20] were 0.675 and 1.3 (inactive), respectively.

As for `O=C1N(Cc2ccccc2)c2ccccc2C[C@]12N=C(c1ccc(OCCCO)cc1)O[C@@H]2c1ccccc1`, the composite z-score is 0.185 in experiment [1]; 0.0203 in [3]; -0.161 in experiment [4]; 0.529 in experiment [5]; 1.86 in experiment [6]; 0.274 in [7]. The composite z-score came to 0.48 in experiment [8]; 0.441 in [9]; 1.02 in experiment [10]; 1.1 in experiment [11]; 1.03 in experiment [12]; 1.7 in experiment [13]. The composite z-score in [14] was determined as 0.529; in experiment [15] it was 1.1; in [16], 1.36; in experiment [18] it was 0.492; in [19] it was 0.186. Moreover, the composite Z-score in experiment [2] was 0.109 (inactive). Further, the z-score is -0.911 in experiment [17] and -1.74 (inactive) in experiment [20].

`CC(CO)N1C(=O)[C@]2(C)C3C(=O)OCCC/C=C\[C@H]3OC23C=CCN(c2ccc(Cl)cc2)C(=O)[C@@H]13` (stereo not given in full): the composite z-score was 0.739 in [1]; -0.186 in [3]; -0.14 in experiment [4]; 0.867 in experiment [5]; -0.354 in experiment [6]; 0.644 in experiment [7]. The composite z-score is -1.61 in experiment [8]; 0.217 in experiment [9]; -0.474 in [10]; -0.263 in experiment [11]; -0.48 in experiment [12]; 1.53 in experiment [13]. Further, the composite z-score is -0.316 in experiment [14]; -0.568 in [15]; -0.85 in experiment [16]; -0.506 in experiment [18]; -0.335 in experiment [19]. Further, in [2], the composite Z-score was -0.462 (inactive). Besides, the z-score in experiment [17] was 0.444; in [20], -0.53 (inactive).

Take `C=CCC(OC(C)=O)[C@@H]1[C@@H](N(Cc2ccc(-c3ccccc3)cc2)C(=O)c2ccc(-c3ccccc3)cc2)c2cc(OCCCO)ccc2N1C(=O)c1ccc2ccccc2c1` (stereo not given in full): the composite z-score was -0.186 in experiment [1]; -0.0208 in experiment [3]; -0.115 in [4]; 0.212 in [5]; 0.937 in experiment [6]; -0.129 in experiment [7]. In addition, the composite z-score is 0.352 in [8]; 0.0949 in experiment [9]; -0.38 in experiment [10]; -0.162 in experiment [11]; 0.0751 in experiment [12]; -0.138 in experiment [13]. The composite z-score was -0.239 in experiment [14]; 0.707 in experiment [15]; -0.193 in experiment [16]; 0.476 in experiment [18]; -0.094 in experiment [19]. The composite Z-score in [2] was -0.473 (inactive). Also, the z-score in experiment [17] was 0.657; in [20], -0.424 (inactive).

The values are drawn from PubChem BioAssay.
